Data on three compounds can be found in PubChem BioAssay (EPA / NIEHS).

The structures appear in SMILES notation. Where “and” joins values, the source holds several entries; their conditions need not be identical. Equal entries are not always repeated. Some structures have more than one record in an assay (separate samples or runs), and their calls can disagree. Calls of active or inactive are those of the source. Rule for the calls: active = hit-call score of the fitted dose curve at least 0.9, where 1 is the maximum; inactive = score below 0.9.

The target of assay [1] is Transcription factor E2F1 (Homo sapiens) (UniProt Q01094). As to the kind of experiment: ATG_E2F_CIS: Attagene CIS-FACTORIAL HepG2 Assay for human E2F Transcription Factor 1 (AID 2282935). The settings on record: HepG2 Attagene cis-reporter, E2F reporter RNA transcripts; actives raise or lower the signal. An outline of the steps:
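Measures reporter transcript levels via RT-PCR with capillary electrophoresis detection in HepG2 cells harboring cis-regulated reporter units; 24 h post-dose; bidirectional curve fitting with DMSO as baseline.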

A short description of assay [2]: ATG_E_Box_CIS: Attagene CIS-FACTORIAL HepG2 Assay for human Enhancer Box (E-box) (AID 2282936). The settings on record: HepG2 E-box cis-reporter transcription, actives raise or lower the signal. An outline of the steps:
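First, HepG2 cells receive multiple cis-regulated reporter constructs by transient transfection. Next, chemicals are applied for 24 h. Finally, reporter mRNA is quantified via RT-PCR and capillary electrophoresis, with DMSO as baseline.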

A short description of assay [3]: ATG_M_61_CIS: Attagene CIS-FACTORIAL HepG2 Assay for M61 Transcription Factor (Internal Marker) (AID 2282937). As to conditions: HepG2 Attagene CIS-FACTORIAL M61 internal marker reporter; actives raise or lower the signal. In a few lines:
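Using transiently transfected HepG2 liver cells, reporter transcript levels were assessed 24 h post-dosing by RT-PCR and capillary electrophoresis. Changes in either direction were fitted relative to DMSO controls.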

Assay [4] in a line: ATG_EGR_CIS: Attagene CIS-FACTORIAL HepG2 Assay for human Early Growth Response 1 (EGR1) (AID 2282938). As to conditions: HepG2 Attagene CIS-FACTORIAL EGR reporter mRNA; actives raise or lower the signal. In a few lines: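 Fluorescent capillary-electrophoresis signal of reporter cDNA fragments serves as read-out. HepG2 cells bear transiently transfected cis-promoter reporter units and are exposed 24 h; gain- or loss-of-signal is fitted against DMSO.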

Assay [5] is described as follows: ATG_M_19_CIS: Attagene CIS-FACTORIAL HepG2 Assay for M19 Transcription Factor (Internal Marker) (AID 2282939). The settings on record: HepG2 Attagene CIS-FACTORIAL M19 internal marker reporter; actives raise or lower the signal. In a few lines:
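Readout: fluorescent reporter-transcript fragments by capillary electrophoresis after RT-PCR. Human HepG2 liver cells carried transfected MRTU constructs reporting endogenous transcription-factor activity; exposure 24 h. Gain or loss of signal fitted relative to DMSO.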

Assay [6] in a line: ATG_ERE_CIS: Attagene CIS-FACTORIAL HepG2 Assay for Estrogen Response Element (ERE) (AID 2282940). The settings on record: HepG2 ERE cis-reporter, Attagene RNA transcript; actives raise or lower the signal. An outline of the steps: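 Readout: reporter mRNA induction by RT-PCR, FAM-labelled primer extension, HpaI digestion and capillary electrophoresis, 24 h after dosing transfected HepG2 cells. Endogenous transcription factors act on cis-element-regulated reporters. Gain or loss fitted against DMSO.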

The nature of assay [7]: ATG_Ets_CIS: Attagene CIS-FACTORIAL HepG2 Assay for human Erythroblast Transformation Specific (ETS) (AID 2282941). The settings on record: HepG2 ETS cis-reporter transcription, actives raise or lower the signal. In a few lines:
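After transient cis-reporter transfection, HepG2 cells receive test chemical for 24 h. Reporter mRNA levels, measured by RT-PCR and capillary electrophoresis fluorescence, are analysed bidirectionally relative to the DMSO baseline.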

In assay [8] the target is Hepatocyte nuclear factor 3-beta (Homo sapiens) (UniProt Q9Y261). Put plainly: ATG_FoxA2_CIS: Attagene CIS-FACTORIAL HepG2 Assay for human Forkhead box A2 (FOXA2) (AID 2282942). The settings on record: HepG2 cis-reporter transcription factor activity, 24 h; actives raise or lower the signal. In a few lines: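 Fluorescence signal of reporter cDNA fragments, separated by capillary electrophoresis, reflects endogenous transcription factor activity in transfected HepG2 after 24 h. Both increases and decreases fitted against DMSO.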
Hepatocyte nuclear factor 3-beta (Homo sapiens), sequence (Q9Y261 whole entry, looked up, the tested form may be a part): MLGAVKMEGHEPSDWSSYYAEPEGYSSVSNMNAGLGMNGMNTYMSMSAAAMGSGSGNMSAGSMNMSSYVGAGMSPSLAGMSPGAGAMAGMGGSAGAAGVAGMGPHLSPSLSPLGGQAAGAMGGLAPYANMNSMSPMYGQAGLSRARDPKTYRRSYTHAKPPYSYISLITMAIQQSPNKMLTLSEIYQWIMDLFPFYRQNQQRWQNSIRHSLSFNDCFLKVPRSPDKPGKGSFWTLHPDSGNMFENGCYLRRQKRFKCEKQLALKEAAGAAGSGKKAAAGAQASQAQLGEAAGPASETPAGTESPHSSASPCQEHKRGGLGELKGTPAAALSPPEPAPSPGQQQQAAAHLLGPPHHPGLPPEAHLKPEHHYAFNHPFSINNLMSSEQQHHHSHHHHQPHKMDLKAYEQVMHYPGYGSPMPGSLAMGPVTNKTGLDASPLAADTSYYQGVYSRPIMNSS

The nature of assay [9]: ATG_FoxO_CIS: Attagene CIS-FACTORIAL HepG2 Assay for human Forkhead box O (FoxO) (AID 2282943). As to conditions: HepG2 Attagene cis-reporter, FoxO element, mRNA; actives raise or lower the signal. An outline of the steps:
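HepG2 cells transiently transfected with cis-element-driven reporter units report endogenous FoxO activity. After 24 h chemical exposure, reporter mRNA quantified by RT-PCR, fluorescent labeling, HpaI digestion and capillary electrophoresis; bidirectional fit versus DMSO.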

Assay [10] in a line: ATG_GATA_CIS: Attagene CIS-FACTORIAL HepG2 Assay for human GATA Binding Protein (AID 2282944). As to conditions: HepG2 GATA cis-element reporter, Attagene multiplex mRNA; actives raise or lower the signal. In a few lines: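 Read-out: fluorescent reporter mRNA fragments resolved by capillary electrophoresis after RT-PCR. Human liver HepG2 cells carried transiently transfected cis-regulated reporter constructs; chemicals incubated 24 h; gain or loss of signal fitted relative to DMSO.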

Assay [11] in a line: ATG_GLI_CIS: Attagene CIS-FACTORIAL HepG2 Assay for human Zinc Finger Protein GLI1 (AID 2282945). The settings on record: HepG2, Attagene cis-factorial reporter mRNA, GLI element; actives raise or lower the signal. An outline of the steps:
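Transiently transfected HepG2 cells report endogenous transcription factor activity via cis-element-driven reporter units. After 24 h compound exposure, reporter mRNA was measured by RT-PCR with capillary electrophoresis; bidirectional fitting against DMSO baseline.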

Assay [12] addresses Bile acid receptor (Homo sapiens) (UniProt Q96RI1). As to the kind of experiment: ATG_IR1_CIS: Attagene CIS-FACTORIAL HepG2 Assay for human Nuclear Receptor Subfamily 1 Group H Member 4 (NR1H4), IR1 submotif (AID 2282946). As to conditions: IR1 reporter transcription, actives raise or lower the signal. In a few lines:
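HepG2 cells transiently transfected with multiple cis-promoter-driven reporter units to measure endogenous transcription factor activity; 24 h exposure. Reporter mRNA read by RT-PCR, FAM labelling, HpaI digestion and capillary electrophoresis. Bidirectional fit versus DMSO.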

Assay [13] is described as follows: ATG_GRE_CIS: Attagene CIS-FACTORIAL HepG2 Assay for human Glucocorticoid Response Elements (GRE) (AID 2282947). The settings on record: HepG2 GRE cis-reporter, Attagene multiplex mRNA; actives raise or lower the signal. In a few lines: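 Endogenous transcription factor activity is read through cis-element reporter constructs transiently transfected into HepG2 cells. After 24 h treatment, labelled RT-PCR products are resolved by capillary electrophoresis; DMSO sets baseline for bidirectional curve fitting.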

Assay [14] in a line: ATG_ISRE_CIS: Attagene CIS-FACTORIAL HepG2 Assay for human Interferon Regulatory Factor 1 (IRF1) binding to an Interferon-Stimulated Response Element (ISRE) (AID 2282948). The settings on record: HepG2 ISRE cis-reporter (Attagene), mRNA transcription readout; actives raise or lower the signal. In a few lines: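 Quantitation relies on labelled RT-PCR fragments separated by capillary electrophoresis. Human HepG2 cells bearing cis-promoter reporter constructs were treated 24 h; DMSO served as baseline for bidirectional fitting.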

Assay [15] is described as follows: ATG_M_32_CIS: Attagene CIS-FACTORIAL HepG2 Assay for M32 Transcription Factor (Internal Marker) (AID 2282949).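 Note: background control marker of the multiplexed CIS panel rather than a real target.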 As to conditions: HepG2 Attagene cis-factorial M32 reporter, mRNA; actives raise or lower the signal. In a few lines:
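Internal background marker read-out: RT-PCR/capillary electrophoresis fluorescence of reporter transcripts from transiently transfected HepG2 cells after 24 h chemical exposure. Activity fitted bidirectionally relative to DMSO negative control.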

A short description of assay [16]: ATG_M_06_CIS: Attagene CIS-FACTORIAL HepG2 Assay for M06 Transcription Factor (Internal Marker) (AID 2282950). As to conditions: HepG2 Attagene CIS-FACTORIAL M06 internal marker reporter; actives raise or lower the signal. An outline of the steps: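 Terse: HepG2, transient MRTU transfection (FuGene 6), 24 h dosing; total RNA, oligo(dT) RT, PCR, FAM label, HpaI cut, capillary electrophoresis; bidirectional fit vs DMSO baseline; background-control endpoint.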

The target in assay [17] is Hypoxia-inducible factor 1-alpha (Homo sapiens) (UniProt Q16665). Put plainly: ATG_HIF1a_CIS: Attagene CIS-FACTORIAL HepG2 Assay for human Hypoxia Inducible Factor 1 (HIF1A) (AID 2282951). As to conditions: HepG2 Attagene cis-factorial HIF1a reporter transcription; actives raise or lower the signal. In a few lines: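 Endogenous-TF cis reporter readout, human HepG2 cells, 24 h incubation; mRNA detected via RT-PCR and capillary electrophoresis fluorescence; DMSO-normalised bidirectional fitting.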
Hypoxia-inducible factor 1-alpha (Homo sapiens), sequence (Q16665 whole entry, looked up): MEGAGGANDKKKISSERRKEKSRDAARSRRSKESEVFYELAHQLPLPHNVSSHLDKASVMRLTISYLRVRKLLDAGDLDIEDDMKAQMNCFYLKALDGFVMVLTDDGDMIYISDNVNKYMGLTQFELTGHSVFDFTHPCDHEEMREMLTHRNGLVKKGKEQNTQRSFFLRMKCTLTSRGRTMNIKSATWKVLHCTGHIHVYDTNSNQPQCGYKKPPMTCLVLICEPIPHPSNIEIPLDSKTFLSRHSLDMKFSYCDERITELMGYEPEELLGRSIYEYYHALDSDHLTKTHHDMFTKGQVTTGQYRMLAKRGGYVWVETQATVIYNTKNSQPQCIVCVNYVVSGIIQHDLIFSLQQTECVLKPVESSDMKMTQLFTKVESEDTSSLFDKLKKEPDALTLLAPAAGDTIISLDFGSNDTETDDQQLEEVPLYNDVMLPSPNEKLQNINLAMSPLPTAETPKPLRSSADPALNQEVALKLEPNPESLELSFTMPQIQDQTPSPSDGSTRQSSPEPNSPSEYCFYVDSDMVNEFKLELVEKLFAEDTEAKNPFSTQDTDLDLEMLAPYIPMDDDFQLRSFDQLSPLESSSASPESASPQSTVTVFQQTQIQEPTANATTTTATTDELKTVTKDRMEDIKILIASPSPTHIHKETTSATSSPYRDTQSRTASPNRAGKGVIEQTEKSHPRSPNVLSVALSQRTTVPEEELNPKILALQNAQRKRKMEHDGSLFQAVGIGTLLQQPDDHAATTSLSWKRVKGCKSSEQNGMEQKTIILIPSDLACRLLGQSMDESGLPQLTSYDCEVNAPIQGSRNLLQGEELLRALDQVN

Assay [18] has as its target Hepatocyte nuclear factor 6 (Homo sapiens) (UniProt Q9UBC0). Put plainly: ATG_HNF6_CIS: Attagene CIS-FACTORIAL HepG2 Assay for human Hepatocyte Nuclear Factor 6 (HNF6) (AID 2282952). As to conditions: HepG2 Attagene cis-factorial HNF6 reporter transcription; actives raise or lower the signal. An outline of the steps:
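Transiently transfected HepG2 cells expressing cis-regulated reporter transcription units were exposed to chemical for 24 h in a 24-well format. Reporter transcript abundance was determined by fluorescence capillary electrophoresis.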

Assay [19] concerns the target Heat shock factor protein 1 (Homo sapiens) (UniProt Q00613). Put plainly: ATG_HSE_CIS: Attagene CIS-FACTORIAL HepG2 Assay for human Heat Shock Transcription Factor 1 (HSE) (AID 2282953). As to conditions: HepG2 HSE cis-reporter, Attagene RNA transcription; actives raise or lower the signal. An outline of the steps: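 Read-out: fluorescence of reporter-specific RT-PCR fragments separated by capillary electrophoresis. HepG2 carrying transfected cis-element reporter units; 24 h dosing; activity fitted in both directions relative to DMSO baseline.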

Assay [20] in a line: ATG_MRE_CIS: Attagene CIS-FACTORIAL HepG2 Assay for human Metal Responsive Element (MRE) (AID 2282954). As to conditions: HepG2 MRE cis-reporter transcription, Attagene multiplex; actives raise or lower the signal. In a few lines:
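Fluorescent reporter fragments separated by capillary electrophoresis give mRNA induction for the MRE unit after 24 h treatment of transfected HepG2 cells. Endogenous transcription-factor activity is read; DMSO serves as negative control and baseline.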

For orientation: AC50 means the midpoint of the concentration-response curve, whichever way the signal moves.

Heat shock factor protein 1 (Homo sapiens), sequence (Q00613 whole entry, looked up, the tested form may be a part): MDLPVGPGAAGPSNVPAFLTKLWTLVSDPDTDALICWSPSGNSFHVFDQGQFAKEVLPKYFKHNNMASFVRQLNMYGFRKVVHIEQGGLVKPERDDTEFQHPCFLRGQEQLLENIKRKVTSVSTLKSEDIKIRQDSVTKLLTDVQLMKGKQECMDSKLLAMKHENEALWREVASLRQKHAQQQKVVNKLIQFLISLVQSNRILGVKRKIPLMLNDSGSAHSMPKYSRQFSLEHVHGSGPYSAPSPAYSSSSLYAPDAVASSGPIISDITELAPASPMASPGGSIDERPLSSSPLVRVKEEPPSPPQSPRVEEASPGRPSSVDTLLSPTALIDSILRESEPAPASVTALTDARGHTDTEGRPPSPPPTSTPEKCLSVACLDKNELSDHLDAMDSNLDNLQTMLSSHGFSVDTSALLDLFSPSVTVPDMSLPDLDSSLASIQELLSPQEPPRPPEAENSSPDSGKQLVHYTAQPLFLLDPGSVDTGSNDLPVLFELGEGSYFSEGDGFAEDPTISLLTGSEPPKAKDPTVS
Transcription factor E2F1 (Homo sapiens), sequence (Q01094 whole entry, looked up): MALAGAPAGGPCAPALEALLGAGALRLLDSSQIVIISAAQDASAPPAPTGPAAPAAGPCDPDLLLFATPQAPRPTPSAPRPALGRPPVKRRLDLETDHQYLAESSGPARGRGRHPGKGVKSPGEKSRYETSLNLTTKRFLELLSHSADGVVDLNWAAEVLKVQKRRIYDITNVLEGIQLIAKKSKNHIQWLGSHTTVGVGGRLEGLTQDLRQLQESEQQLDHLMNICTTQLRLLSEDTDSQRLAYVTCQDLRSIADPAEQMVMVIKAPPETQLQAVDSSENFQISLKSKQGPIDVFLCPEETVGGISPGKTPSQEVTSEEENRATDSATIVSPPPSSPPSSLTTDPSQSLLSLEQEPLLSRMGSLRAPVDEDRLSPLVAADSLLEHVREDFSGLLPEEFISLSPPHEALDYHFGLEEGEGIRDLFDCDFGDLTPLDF
Bile acid receptor (Homo sapiens), sequence (Q96RI1 whole entry, looked up): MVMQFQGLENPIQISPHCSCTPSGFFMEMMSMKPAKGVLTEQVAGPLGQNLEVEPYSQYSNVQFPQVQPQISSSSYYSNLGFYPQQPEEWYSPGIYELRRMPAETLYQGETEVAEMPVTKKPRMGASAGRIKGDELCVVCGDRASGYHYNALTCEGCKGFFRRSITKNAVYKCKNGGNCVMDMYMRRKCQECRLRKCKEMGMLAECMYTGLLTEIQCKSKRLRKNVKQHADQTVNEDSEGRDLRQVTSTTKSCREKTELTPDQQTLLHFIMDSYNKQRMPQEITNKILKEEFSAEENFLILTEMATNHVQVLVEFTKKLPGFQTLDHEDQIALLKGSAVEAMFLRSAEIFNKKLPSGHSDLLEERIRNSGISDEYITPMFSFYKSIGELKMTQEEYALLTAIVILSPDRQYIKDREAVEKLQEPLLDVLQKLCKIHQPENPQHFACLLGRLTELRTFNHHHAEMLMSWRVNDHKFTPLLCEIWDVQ
Hepatocyte nuclear factor 6 (Homo sapiens), sequence (Q9UBC0 whole entry, looked up): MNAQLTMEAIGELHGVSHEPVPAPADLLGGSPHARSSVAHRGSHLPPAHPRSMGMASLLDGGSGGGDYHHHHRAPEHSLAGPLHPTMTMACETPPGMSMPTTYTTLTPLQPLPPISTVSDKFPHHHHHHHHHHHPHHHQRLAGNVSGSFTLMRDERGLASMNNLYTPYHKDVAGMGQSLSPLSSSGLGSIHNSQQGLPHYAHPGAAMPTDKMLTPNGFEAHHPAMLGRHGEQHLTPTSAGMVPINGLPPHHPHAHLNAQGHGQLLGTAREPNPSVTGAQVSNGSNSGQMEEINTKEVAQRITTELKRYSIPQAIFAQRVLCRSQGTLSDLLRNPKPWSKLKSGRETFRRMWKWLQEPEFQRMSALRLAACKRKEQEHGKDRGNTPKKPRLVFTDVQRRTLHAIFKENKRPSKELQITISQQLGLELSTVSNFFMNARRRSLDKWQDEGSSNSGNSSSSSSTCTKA

As for `COc1cc(CCC(=O)CC(=O)CCc2ccc(O)c(OC)c2)ccc1O`, the outcome in assay [1], in assay [2], in assay [3], in assay [4], in assay [5] and in [6] was inactive. The compound was classed as inactive in [7], in assay [8], in [9], in [10], in assay [11] and in assay [12]. The compound was classed as inactive in [13], in assay [14], in assay [15], in assay [16], in assay [17] and in [18]. The outcome in assay [19] was inactive. Moreover, the AC50 in assay [20] was 76.4 µM (active).
Take `CCCOC(=O)c1ccc(O)cc1`: the compound was called inactive in assay [1], in assay [2], in assay [3], in [4], in [5] and in [7]. In addition, the compound was classed as inactive in assay [8], in assay [9], in assay [10], in assay [11], in [12] and in assay [14]. Also, the compound was called inactive in assay [15], in assay [16], in assay [17], in assay [18], in assay [19] and in assay [20]. The AC50 in assay [4] was 157 µM (active); in assay [6], 6.06 µM (active) and 16 µM (active); in assay [17] it was 176 µM (active); in assay [20], 100 µM (active).
As for `NC(=O)N(O)[C@@H]1C=C[C@H](Oc2cccc(Oc3ccc(F)cc3)c2)C1`, the call in assay [1], in assay [2], in assay [3], in [5], in assay [6] and in assay [7] was inactive. Besides, the compound was classed as inactive in [8], in assay [9], in [10], in assay [11], in assay [12] and in assay [13]. In addition, the result in [14], in assay [15], in assay [16] and in [17] was inactive. Further, the AC50 in assay [4] was 33 µM (active); in assay [19], 52.8 µM (active); in [20], 33 µM (active).
